High-throughput results from PubChem BioAssay.
Shown are actives, neighbours in structure and some others; about 1.6% of the full set was active somewhere.
12-LOX inh: ALOX12 (human) lipoxygenase inhibition. purified 12hLO, xylenol orange hydroperoxide absorbance. Potency, µM (top dose mostly 108 µM), for the others: top-dose activity change, negative = inhibition, actives largely listed as inhibitors. 580,000 tested, 1.1% active. AID 1671190; note: % is set by controls: 0 for no effect and ±100 for the full control effect
Target sequence (P18054 whole entry, looked up): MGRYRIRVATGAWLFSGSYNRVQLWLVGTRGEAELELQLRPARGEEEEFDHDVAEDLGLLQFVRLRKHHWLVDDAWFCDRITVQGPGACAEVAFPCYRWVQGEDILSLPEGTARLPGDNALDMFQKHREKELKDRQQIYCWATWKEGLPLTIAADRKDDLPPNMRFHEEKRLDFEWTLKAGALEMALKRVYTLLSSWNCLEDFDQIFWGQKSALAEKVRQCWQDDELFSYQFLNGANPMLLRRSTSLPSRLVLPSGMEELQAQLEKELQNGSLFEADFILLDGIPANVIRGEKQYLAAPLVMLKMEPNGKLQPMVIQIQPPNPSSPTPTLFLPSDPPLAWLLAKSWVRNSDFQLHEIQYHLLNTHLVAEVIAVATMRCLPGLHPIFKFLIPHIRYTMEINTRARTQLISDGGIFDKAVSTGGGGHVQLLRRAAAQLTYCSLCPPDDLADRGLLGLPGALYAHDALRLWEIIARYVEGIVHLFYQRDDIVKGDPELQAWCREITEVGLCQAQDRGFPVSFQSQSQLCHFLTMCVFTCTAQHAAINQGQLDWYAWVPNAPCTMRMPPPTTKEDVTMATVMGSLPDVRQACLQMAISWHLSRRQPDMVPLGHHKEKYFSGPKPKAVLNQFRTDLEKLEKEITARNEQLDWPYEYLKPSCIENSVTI
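Hydroperoxide product was detected by ferrous iron/xylenol orange as the 573 to 405 nm absorbance ratio. Arachidonic acid at 40 uM (final) was turned over for 30 min at room temperature by 150 nM human 12hLO, pH 7.0 Hepes buffer, after 15 min compound preincubation.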
gsp ag: activates gsp, the McCune-Albright syndrome mutation. 340,000 tested, 0.13% active. gsp mutant cells, cAMP HTRF, 30 min. Potency, µM (titrated, usually from 76.9 µM), without a hit: at the top dose activation (cAMP increase), hits mostly activators. AID 624287; active = well fitted activation curve with a large enough effect; inconclusive = small, poorly fitted or top-dose-only effect, or another doubt; inactive = no such curve, though single readings can be large or run the other way; cell line not stated here;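 note: phosphodiesterase inhibitor Ro 20-1724 added with compounds to block cAMP breakdown; nearly all actives have a fitted effect of over 60% in size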
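Cells in DMEM/10% FBS with G418 were pretreated with compounds in DMSO plus […] (300 uM stock) for 30 min at 37C. cAMP was measured by HTRF (cAMP-d2 plus anti-cAMP antibody-K) after 30 min at room temperature.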
gsp antag: gsp mutant antagonism. gsp-mutant cells, cAMP HTRF, 30 min. Potency, µM (series often up to 76.9 µM), for the others: at the top dose activity change, negative = inhibition, hits mostly inhibitors. 340,000 tested, 0.4% active; calls by dose curve; cell line not stated here;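 note: intracellular cAMP measured with PDE inhibitor Ro 20-1724 present during compound exposure; % is set by controls: 0 for no effect and ±100 for the full control effect; nearly all actives have a fitted effect of over 65% in size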
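Cells in G418 medium, seeded 16-24 h, 37C; buffer exchange to DPBS + 1 mM CaCl2, 0.5 mM MgCl2, 0.05% BSA; cpds in DMSO + […] (300 uM stock), 30 min 37C; HTRF cAMP detection.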
Mito fusion act: blocks mitochondrial division or promotes mitochondrial fusion | S. cerevisiae fusion-defective mutant growth rescue, CellTiterGlo 48 h | Potency, µM (doses to about 46.1 µM), for inactives: top-dose growth rescue (activation), hits mostly activators | 320,000 tested, 0.23% active; note: % of control where 0% means no effect; nearly all actives have a fitted effect of over 45% in size
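S. cerevisiae fusion-defective temperature-sensitive mutants (e.g. fzo1-1, mgm1-5) grown 48 h at 37C in YPEG (ethanol/glycerol non-fermentable) medium with 23 nl compound per well; growth rescue read as CellTiterGlo luminescence.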
FUS yeast rescue: suppressors of FUS proteinopathy in yeast. 390,000 tested, 0.24% active. Potency, µM (titrated, usually from 76.6 µM), usual class: activators. AID 1347120. S. cerevisiae FUS-expressing, growth rescue, OD600, 24 h;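 note: plate controls were DMSO vehicle for no effect and reference control for full effect; nearly all actives have a fitted effect of over 55% in size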
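Toxicity suppression screen in FUS-yeast. Cells induced with 2% galactose, starting OD 0.005, treated 24hr at 30C with compounds at multiple final concentrations; growth by OD600.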
Starred values were filed as active, the others as inactive; i = inactive; ? = inconclusive; . = not tested or not shown; ! = a repeat was not active; [ ] = dose if it differs, or a comment. Unless noted, calls come from the whole dose curve; as a rule, active = well fitted curve in the direction sought with a large enough effect; inconclusive = small, poorly fitted or top-dose-only effect, or another doubt; inactive = no such curve, though single readings can be large; an effect the other way counts as inactive or inconclusive. Potency is the fitted concentration of half-maximal effect.

SMILES | 12-LOX inh | gsp ag | gsp antag | Mito fusion act | FUS yeast rescue
CC(=O)Nc1ccccc1C(=O)OCc1ccc(C(=O)c2ccccc2)cc1 | 18% | -7% | 1.8µM* | 10% | i
CC(C)(O)C1OC2CCC3(C)C(O)(CCC4Cc5c([nH]c6ccccc56)C43C)C2=CC1=O (stereo not drawn) | 16% | . | . | . | .
CCOC(=O)c1c(-n2c(C)cc(/C=C3\C(=O)NC(=O)N(C)C3=O)c2C)sc2c1CCCC2 | ? | ? | -15% | 4% | i
COc1ccc(C(=O)N2CCC3(CC2)c2nccn2-c2ccccc2CN3C)cc1OC | 30% | . | . | . | .
C#CCN(C)C[C@H]1CN2CC[C@H]1C[C@@H]2CNC(=O)c1ccccc1 | 16%[176 µM] | . | . | . | .
Oc1cccc2cccnc12 | 9.3µM*! | . | . | 0% | .
CC12CCC3C(CC=C4CC(O)CCC43C)C1C/C(=C\N1CCCC1)C2=O (stereo not drawn) | . | . | . | -2% | .
CC[C@H]1CN2CC[C@H]1C[C@@H]2COC(=O)Nc1ccc(C(C)(C)C)cc1 | 45µM* | . | . | . | .
Cc1ccsc1/C=C1\C(=O)NC(=S)N(C)C1=O | ? | -22% | 3% | -3% | i
O=C1NC(=O)N(c2ccc(Cl)cc2)C(=O)/C1=C\c1ccc(Sc2nc3ccccc3[nH]2)o1 | 8.9µM* | 8%[15.4 µM] | -8% | 0% | i
Cc1nonc1CC(=O)N1C[C@H](O)[C@@H](N2CCC(O)CC2)C1 | 13µM* | . | . | . | .
CN1C(=O)C(Cc2nc3ccccc3c(=O)n2-c2ccccc2)c2ccccc21 (stereo not drawn) | 0% | -4% | 35µM* | 1% | i
COc1cc(OC(F)(F)F)ccc1C(=O)N1CCC(C(=O)O)(c2ccccc2)CC1 | 0%[6.33 µM] | . | . | . | .
O=C1NCCCCCCN(Cc2ccccn2)[C@H]2CCC[C@@H]12 | i | . | . | . | .
CC(=O)c1ccc2c(c1)C1C(Cl)C(Sc3ccccc3[N+](=O)[O-])CC1C(c1ccccc1)N2 (stereo not drawn) | ? | -1% | ? | 3% | 40µM*
Cc1ccc(/C=C2/C(=O)NC(=O)N(Cc3ccc(F)cc3)C2=O)o1 | 9% | . | . | 4% | .
CN(C)c1ccc2c(c1)N=C(c1ccco1)OP2(=S)N1CCOCC1 (stereo not drawn) | 20µM* | -1% | -6% | -3% | i
Fc1ccccc1-c1n[nH]c(=S)n1Cc1ccccc1 | . | ? | 2% | -8% | i
CC(C)NC(=O)N1C[C@@H]2C[C@H](C1)c1ccc(C3CCCCC3)c(=O)n1C2 | 32µM* | . | . | . | .
CCOC(=O)C1(c2ccccc2)CCN(CCC(=O)Nc2cccc(Br)c2)CC1 | 20µM* | 2%[15.4 µM] | -11% | -12% | i
O=C1NC(=O)C(Sc2ccccc2[N+](=O)[O-])C(=O)N1 | 10µM* | ? | 4% | -8% | i
COc1ccc(-c2cc([C@H]3CN4CC[C@H]3C[C@@H]4CNC(=O)c3ccc(N(C)C)cc3)n(C)n2)cc1 | -5% | . | . | . | .
S=c1[nH]nc(-c2ccccc2)n1C1C=CCCC1 (stereo not drawn) | 45µM* | ? | -9% | 4% | i
CCC(CC)c1cc([C@H]2CN3CC[C@H]2C[C@@H]3CNC(=O)Nc2ccc(C(C)=O)cc2)nc(-c2ccncc2)n1 | -7% | . | . | . | .
FC(F)(F)CN1C2CCC1CN(c1ncnc3sc(Cl)nc13)C2 | 0%[6.33 µM] | . | . | . | .
SMILES | 12-LOX inh | gsp ag | gsp antag | Mito fusion act | FUS yeast rescue
O=C1C(=O)c2cccc3cccc1c23 | -17% | 1% | 15% | . | .
Cc1ccnc(NS(=O)(=O)c2ccc(N=Cc3c(O)n(C)c(=O)n(C)c3=O)cc2)n1 | 5µM* | 1%[15.4 µM] | 13% | -1% | i
CC1CC(=O)C2CCCCC2N1 (stereo not drawn) | 18% | . | . | . | .
c1ccc(CN2CCCC3(CC(c4ccccn4)=NO3)C2)nc1 (stereo not drawn) | -3%[6.33 µM] | . | . | . | .
CC(=O)Nc1ccccc1C(=O)OCc1cccc(F)c1 | 0% | 9%[15.4 µM] | 11% | 7% | i
CC(=O)C1=C(O)C2(C)c3c(O)c(C)c(O)c(C(C)=O)c3OC2CC1=O (stereo not drawn) | 32µM* | -50% | . | . | i
O=C(O)CCC(=O)NCCC1=c2ccccc2=N/C1=C\c1c(O)n(Cc2ccc(F)cc2)c(=S)[nH]c1=O | ? | -7%[15.4 µM] | -5% | 9% | 20µM*
CC1=NOC2(CCCN(CC3CCCCC3)C2)C1 (stereo not drawn) | 3%[12.5 µM] | . | . | . | .
CC(C)CCN1C[C@@H]2C(=O)N(C)C(=O)[C@@H]2C1 | 15% | . | . | . | .
COCOC1CCC2C3CCC4=CC(=O)CCC4=C3C=CC12C (stereo not drawn) | 25µM* | -23% | -8% | . | .
O=[S+]1([O-])NC2(CCN(Cc3ccccc3)C2)COc2ccncc21 (stereo not drawn) | 9%[6.33 µM] | . | . | . | .
CCOC(=O)[C@]12Cc3ccc(C)cc3[C@H]1N(C1CCCCC1)C(=O)c1cc(OC)ccc12 | 56µM* | . | . | . | ?
Cc1ccccc1C(=O)N1CCC2(CC1)c1nccn1-c1ccccc1CN2CC(C)C | -1% | . | . | . | .
CCN(CC)C(=O)c1ccc(NC(=O)c2cc(-c3ccco3)nc3ccccc23)cc1 | 32µM* | . | . | . | .
CC(=O)N1CCN(c2ccc(OC[C@H]3CO[C@](Cn4ccnc4)(c4ccc(Cl)cc4Cl)O3)cc2)CC1 | ? | . | ? | 0.41µM*! | i
CN(C)Cc1ccccc1-c1ccc2n(c1=O)C[C@H]1C[C@@H]2CN(C(=O)c2cccs2)C1 | 2%[176 µM] | . | . | . | .
O=C(c1cccs1)N1C[C@@H]2C[C@H](C1)c1c(-c3ccc(Cl)cc3)ccc(=O)n1C2 | 1%[176 µM] | . | . | . | .
Cc1ccc(C(=O)N2[C@H]3CC[C@@H]2c2cnc(-c4ccc(F)cc4)nc2C3)cn1 | 40µM* | . | . | . | .
CCc1ccc(CN2CCN(Cc3cc(Br)ccc3O)CC2)cc1 | 0.63µM* | -7% | 2% | 12% | i
COc1cc([C@@H]2c3cc4c(cc3[C@H](O)[C@@H](CO)[C@@H]2C(=O)N2CCCC2)OCO4)cc(OC)c1OC | 26% | . | . | . | .
CC(=O)Nc1ccccc1C(=O)OCC(=O)c1ccc2ccccc2c1 | -3% | -6% | 25µM* | 5% | i
CC(C)C(=O)N1[C@H]2CC[C@@H]1c1cnc(-c3ccc(F)cc3)nc1C2 | 17% | . | . | . | .
O=C1NC(=O)C(=Cc2ccc(Sc3ccccc3)o2)C(=O)N1 | ? | 3%[15.4 µM] | 8% | 0% | i
O=C(CN1CCCC1=O)NCc1ccccc1C(F)(F)F | 33% | . | . | . | .
O=C(CN1CCN(C(=O)Cc2n[nH]c(=O)c3ccccc23)CC1)NC1CC1 | 20% | . | . | . | .
CCOC(=O)C1(c2ccccc2)CCN(CCC(=O)Nc2ccc(OC)cc2)CC1 | -8% | ? | . | . | i
Cc1cc(/C=C2\C(=O)NC(=O)N(c3ccc(Cl)cc3)C2=O)c(C)n1-c1sc2c(c1C#N)CCCC2 | 11µM* | 18% | 1% | 22% | ?
O=c1oc2ccccc2c(O)c1C(c1ccc([N+](=O)[O-])cc1)c1c(O)c2ccccc2oc1=O | 7.9µM* | 5% | -10% | -7% | i
